Most compounds without a hit are left out; they make up all but 1.4% or so of the library.
GLD-1 TGE inh = GLD-1-TGE RNA interaction inhibition (C. elegans). Q17339. purified GLD-1 + fluorescein TGE RNA, fluorescence polarization. inhibition, % at 5.96 µM. hit rate 0.44% among 320,000. AID 2280;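 active = percent inhibition above a per-plate cutoff, the plate mean of test compounds plus 3 SD, cut at about 30% in these data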;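 note: 0% = DMSO wells with GLD-1 and probe and 100% = wells lacking GLD-1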
E coli Lon inh = inhibits E. coli Lon protease; P0A9M0; purified E. coli Lon protease, fluorescence polarization; inhibition, % at 7.94 µM; hit rate 0.42% among 360,000; AID 602123; in the data active = inhibition above about 13%, passing the limit was not always enough;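 note: 0% = enzyme with probe and DMSO and 100% = no enzyme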
MCL1 BIM primary = inhibitors of human MCL1 binding to BIM-BH3 peptide; Q07820; GST-MCL1 / FITC-Bim-BH3 fluorescence polarization; inhibition, % at 10.9 µM; hit rate 0.68% among 320,000;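 active = inhibition above the mean inhibition of all tested compounds plus 3 SD, set per campaign, cut at about 40% in these data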;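 note: 0% = DMSO wells and 100% = unlabeled Bim-BH3 peptide control; higher means more loss of mP so more displacement of Bim peptide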
Bcl-xL primary = inhibitors of human Bcl-xL; Q07817; GST-Bcl-xL / FITC-Bim BH3 peptide fluorescence polarization; inhibition, % at 10.9 µM; hit rate 0.7% among 320,000;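 active = inhibition above the mean of all tested compounds plus 3 SD, cutoff set per campaign, cut at about 30% in these data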;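 note: 0% = DMSO wells and 100% = unlabeled Bim-BH3 peptide competitor; inhibitors lower millipolarization by displacing the labeled peptide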
MEX-5 binding = C. elegans MEX-5 TCR-2 RNA binding activity; hit rate 0.38% among 300,000; MEX-5/FITC-TCR2 RNA binding, fluorescence polarization; hits give low values; AID 1832; activity score (negative = inhibition of binding), % at 10 µM;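 active = inhibition past about -25% in most replicates, and total fluorescence under double the plate's negative control median, limit read from the data; inconclusive = replicates evenly split on the limit, or fluorescence at least double controls; inactive = too little inhibition in most replicates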;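 note: 0% = DMSO and -100% = 5 µM competing unlabeled TCR2 RNA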
Target sequence (Q9XUB2 whole entry, looked up): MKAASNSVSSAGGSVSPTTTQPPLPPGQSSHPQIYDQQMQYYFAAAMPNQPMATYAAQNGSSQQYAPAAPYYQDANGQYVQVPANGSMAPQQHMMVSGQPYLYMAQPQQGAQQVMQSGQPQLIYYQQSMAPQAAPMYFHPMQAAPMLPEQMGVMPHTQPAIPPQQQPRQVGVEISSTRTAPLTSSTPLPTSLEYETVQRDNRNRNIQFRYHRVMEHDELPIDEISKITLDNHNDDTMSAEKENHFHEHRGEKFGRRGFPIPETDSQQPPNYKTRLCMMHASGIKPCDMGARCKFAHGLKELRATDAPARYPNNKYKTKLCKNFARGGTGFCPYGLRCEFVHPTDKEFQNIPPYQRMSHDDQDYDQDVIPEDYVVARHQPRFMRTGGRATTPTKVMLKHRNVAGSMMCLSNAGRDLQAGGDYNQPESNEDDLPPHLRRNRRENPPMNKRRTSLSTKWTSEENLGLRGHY
An asterisk follows results filed as active; ? = inconclusive; . = not tested or not shown.

SMILES	GLD-1 TGE inh	E coli Lon inh	MCL1 BIM primary	Bcl-xL primary	MEX-5 binding
CCN(CC)c1ccc(/C=N/NC(=O)c2cccc(S(=O)(=O)Nc3ccccc3OC)c2)c(O)c1	-31	-53	-19	-10	-31*
Cc1cc(OCC(=O)Nc2ccc(S(=O)(=O)NC3=NCCCCC3)cc2)c(C(C)C)cc1Cl	9	7	-4	6	1
CCC12CCCN3CCc4c(n(c5ccccc45)C(O)(C(=O)OC)C1)C32 (configuration not stated)	19	-9	27	31*	-13
COc1ccc(/C=C2/N=C(c3cccs3)OC2=O)cc1OC(C)C	-3	-3	-6	-2	-53*
Cc1ccc(-c2csc(NC(=O)C3=NN(C4CCS(=O)(=O)C4)C(=O)CC3)n2)cc1 (configuration not stated)	1	-8	-26	-4	-1
C/C(=C\c1ccccc1F)C1Nc2cccc3cccc(c23)N1	21	-8	39	31*	.
Cc1ccc(NS(=O)(=O)c2cc3c4c(cccc4c2)C(=O)NC3=O)cc1	3	10	2	3	-4
CCc1c(C)nc(SCC(N)=O)c(C#N)c1C	0	-1	4	2	1
COc1ccc(NC(=O)[C@@H]2[C@@H]3C(=O)N(C4CCCCC4)C(=O)[C@@H]3C3c4ccccc4C=CN32)cc1 (some centres not stated)	-1	-48	3	8	5
Clc1ccc(-c2nnc3sc(-c4ccc(Br)o4)nn23)cc1	58*	11	36	25	.
O=C(/C=C/c1ccc(O)c(O)c1)OC(Cc1ccc(O)c(O)c1)C(=O)O (configuration not stated)	2	2	28	20	-53*
N=c1c(C(=O)NC2CCCCC2)cc2c(=O)n3ccccc3nc2n1Cc1cccnc1	2	9	7	8	-35*
N=c1oc2c3c4c(cc2cc1C(=O)Nc1ccccc1)CCCN4CCC3	88*	6	191*	165*	?
CC1=NN2C(=N)/C(=C\c3ccc(SCc4ccccc4)o3)C(=O)N=C2S1	-2	-27	5	-5	-20
O=C(CCSc1nc2ccccc2s1)N/N=C/c1c(O)ccc2ccccc12	-3	-8	2	1	-46*
COc1ccccc1N1CCN(/N=C/c2cccc(Cl)c2)CC1	4	1	-5	33*	1
C[C@@H]1CN([C@H](C)CO)C(=O)CCCn2nncc2CO[C@H]1CN(C)S(=O)(=O)c1ccc(-n2cccn2)cc1	.	6	.	.	.
CCN1CCc2c(C#N)c(N3CCOCC3)nc(NCCO)c2C1	27	5	40	44*	-11
Nc1nc(-c2ccccc2)[nH]c(=O)c1N	18	-6	12	12	-26*
Cc1ccccc1CC1(CO)CCCN(Cc2nc(-c3cccs3)oc2C)C1 (configuration not stated)	-5	-8	-6	3	-2
COc1ccccc1/C=C/C=C1\Oc2c(ccc(O)c2CN(C)C)C1=O	-6	-76	42*	53*	?
CCn1cnc2cc(NCc3ccc(Br)cc3)ccc21	-1	.	16	9	0
CC(=O)ON1C(C)(C)CC(OC(=O)c2ccccc2)CC1(C)C	0	-5	-3	0	-1
Oc1ccc(-c2cn3ccccc3n2)cc1O	10	3	30	21	-28*
CCN(CC)C(=O)CN1C(=O)c2cccc3cccc1c23	6	-9	11	2	2
SMILES	GLD-1 TGE inh	E coli Lon inh	MCL1 BIM primary	Bcl-xL primary	MEX-5 binding
COc1cccc(C2C=C(c3ccc(Br)s3)Nc3ncnn32)c1OC (configuration not stated)	2	-34	32	34*	-3
COc1ccccc1NC(=O)COC(=O)c1cc2c(s1)CCC2	.	-3	.	.	.
COc1ccc(/C=N/N(C)C2=NS(=O)(=O)c3ccccc32)cc1	4	7	2	7	2
O=C(c1cccc(Cl)c1)N1CCC2CC1c1cc(-c3ccccc3)ccc12 (configuration not stated)	.	-3	.	.	.
N#Cc1c(N)sc(=S)c2c1CCN(Cc1ccccc1)C2	28	.	174*	144*	.
COc1ccc(OC)c(S(=O)(=O)Nc2ccc(O)c(Sc3ncn[nH]3)c2)c1	4	0	16	9	-34*
COc1cc2c(cc1NC(=O)CN1CCN(S(=O)(=O)c3ccccc3F)CC1)oc1ccccc12	5	-4	-1	4	-1
COc1cccc(CC(=O)Nc2nc(-c3ccc(F)c(F)c3)cs2)c1	-4	-2	13	5	1
CCOC(=O)C1(CCCc2ccccc2)CCN(C(=O)c2cnn(CC)c2)CC1	2	0	1	9	-1
Cc1nc(N2CCN(Cc3ccccc3)CC2)c(C#N)c2c1COC(C)(C)C2	8	10	24	26	-34*
CC(C)(C)c1nc2cc(Cl)c([N+](=O)[O-])cc2o1	4	-1	-10	-1	1
O=c1c2ccccc2c(C=Nc2ccccc2O)c(O)n1-c1nccs1	-17	-38	30	37*	-13
O=C1/C(=C/c2cccs2)SC(=S)N1NS(=O)(=O)c1ccccc1	-11	6	11	6	-6
CCN1CCN(C(=O)c2ccc3c(=O)n(Cc4ccccc4OC)c(=S)[nH]c3c2)CC1	4	1	-4	-2	-29*
COc1ccc(CCNC(=O)C2(C)CCC(=O)N2Cc2ccc(F)cc2Cl)cc1OC (configuration not stated)	3	-2	-3	3	1
CCOC(=O)c1c(NC(=O)CC2Sc3ccc(C(F)(F)F)cc3NC2=O)sc(C)c1C (configuration not stated)	7	-15	9	8	-1
COc1cc(C2Nc3cccc4cccc(c34)N2)ccc1OC(C)=O	10	-6	45*	39*	-1
CCOC(=O)c1c(-c2ccccc2)csc1NC(=O)/C(C#N)=C/c1ccc(OC)c(OC)c1	-9	-5	-11	-7	-43*
COc1ccccc1NS(=O)(=O)c1cccc(C(=O)N/N=C2\CC(=O)CC(C)(C)C2)c1	59*	21	7	9	-3
Cc1cccc(N(CC(=O)NC2CCCCC2)C(=O)CCCC(=O)Nc2ccccn2)c1C	-4	2	-1	2	1
O=C(Nc1nnc([C@@H]2O[C@H](CO)[C@@H](O)[C@H]2O)s1)Nc1ccccc1C(F)(F)F	.	2	.	.	.
CCc1ccc(OCC(=O)OC(C)C(=O)Nc2ccc(Cl)cn2)cc1 (configuration not stated)	-2	2	2	6	.
CC(C)(C)c1ccc(C(=O)NCCC(=O)Nc2ccc3c(c2)OCCO3)cc1	.	-1	.	.	.
